These results are taken from article PMC12136788.

T1: UNK ZnF1-3 (human, UniProt Q9C0B0 31-174)
T1 sequence: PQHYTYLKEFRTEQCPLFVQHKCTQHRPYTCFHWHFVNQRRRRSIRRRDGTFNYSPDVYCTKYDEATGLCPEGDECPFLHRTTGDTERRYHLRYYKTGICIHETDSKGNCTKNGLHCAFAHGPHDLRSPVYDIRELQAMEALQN

B1: 44216504_44217224_307_CDS_ENSG00000096384_ENST00000371646|human|control|control (ssRNA)
RNA: GGGAGUUCUACAGUCCGACGAUCCAAAGUCAGGGUACGUUCCUGAGGGUUGGGGAUGAUGUCAAUUUUCAGCUCUUUACCACUGUCCAACUUCGAAGGGUCUGUCAGGCUCUCAUAGCGAAUCUUGUCCAAGGCAUCAGAAGCCAACAGAGGAUUGAGCAUCA
B2: chr2:203071746:203071747:-_ENSG00000116030_ENST00000392246|hu_hu|FALSE|FALSE (ssRNA)
RNA: GGGAGUUCUACAGUCCGACGAUCCACCACAAGCCUGAAAAUGCAAUGUCCUGAAAAAGGUGACCUCUCUGUGCACACGUAAUUUUUAAAAAGGAGAGGGUAAUAUGAAGGGGACUGAGGCUUGAUCACCAAAAAUCAGCACAACAACAGAGGAUUGAGCAUCA
B3: chr16:49524686:49524687:-_ENSG00000102935_ENST00000562871|hu_mus|FALSE|FALSE (ssRNA)
RNA: GGGAGUUCUACAGUCCGACGAUCAAUUAAAAGGAAAUAUUCAGACAAUAGCCAAGCAAUCACAUCACGAUGCACAAUUACCUAGAAUUGCAAUUAAAAAGUAGUUAACUGAAGGGGGGGGGGGGGAGAAAGAAAAACAAGAAACAACAGAGGAUUGAGCAUCA
B4: chr1:133829981:133829982:+_ENSMUSG00000026434_ENSMUST00000062264|mus_hu|motif|central (ssRNA)
RNA: GGGAGUUCUACAGUCCGACGAUCUAUCAGAAAUAUAGAAUACAUUUUUCAAUCUAAUGAAUUAAUUUUAAAAGGGACCCGGAACAAGAAGCCCAAUCAAAUGCACACAAGUAAUCUAGAAGACAUGAUUACCUCUAAAAUAUGCAACAGAGGAUUGAGCAUCA
B5: 55340085_55340205_1272_CDS_ENSMUSG00000021488_ENSMUST00000099490|mouse|control|control (ssRNA)
RNA: GGGAGUUCUACAGUCCGACGAUCUUCUUUCUGUUUCCCUCUUUUCCUAAGGACAGGUAGUUCUUCAAAUUGAUGUCUGCCUUCAAACAUGACGAUUGCUUUUCCAGCCACCCAGGCUUUUUCAGAAGGGUCUCCAAAAGCCUCCAACAGAGGAUUGAGCAUCA
B6: chr7:151048522:151048523:+_ENSG00000013374_ENST00000566856|hu_mus|hu_hu_hu_mus_True|48_98 (ssRNA)
RNA: GGGAGUUCUACAGUCCGACGAUCCUGUUUCUUAUUUAUGACAAUUUUGAUGUAAUUUUCUUGAAAUCCGAAAGUUUCAGCUAUUUGGGACCUCAGUUCUCUACCAGUGACAUGCAAGCGGGUCUCCAACAAGCUUUUCUUAUCCAACAGAGGAUUGAGCAUCA
B7: chr3:120321071:120321072:+_ENSG00000065518_ENST00000184266|hu_hu|FALSE|FALSE (ssRNA)
RNA: GGGAGUUCUACAGUCCGACGAUCUCAUUGCCAGACUUAAUAUGAGAGGUGAAAUGUUCGAUCCAAUUUUCCUUCCUGGAUAAGUUUUUCUUUCCUAUCCCUCUCAGUUUUGAUAAUAUAAUAAAUGAAGAUGAGGGGCCCAAACAACAGAGGAUUGAGCAUCA
B8: chr3:67279072:67279073:+_ENSMUSG00000027774_ENSMUST00000077271|mus_mus|FALSE|FALSE (ssRNA)
RNA: GGGAGUUCUACAGUCCGACGAUCUGCCCAGAAUCCUACCUCUUGAUGAGAGGACUGUGAGUUUUGAGGCCAACAGGGGCUAUAUACACACAGCCCUUAUGUCCAAAAAAAAAAAAAGCAGUGAAGUAAAUUUAUAUAUAUUUUCAACAGAGGAUUGAGCAUCA
B9: chr1:133829981:133829982:+_ENSMUSG00000026434_ENSMUST00000062264|mus_hu|FALSE|FALSE (ssRNA)
RNA: B4 RNA with G80U, G81A
B10: chr7:138235809:138235810:+_ENSG00000122779_ENST00000415680|hu_mus|FALSE|FALSE (ssRNA)
RNA: GGGAGUUCUACAGUCCGACGAUCAGAAGCAUCACACCUUGCACGAAGAAGGUGCCGUAACCUGUAUGUAAUCAGCCGCUUGCUGUACAGCAAGGCUGUGCUGCUGCCACUGGAAACAGCCCAUUUAGAAAAAUGCAUGACGUGCAACAGAGGAUUGAGCAUCA
B11: chr15:83907240:83907241:-_ENSMUSG00000018865_ENSMUST00000082365|mus_mus|motif|central (ssRNA)
RNA: GGGAGUUCUACAGUCCGACGAUCGCUGUGAAAGAUACUAAUUCUUGGUGCAGUCUGGCAUCUGUGGGGCCUCUUCCACACCGGCCAGUGCCUUCAGAUGCCACCCGCAGCCUCGGGCCAGCUUCCCUGCCGAAACAUUCCUUGCAACAGAGGAUUGAGCAUCA
B12: chr2:242276830:242276831:+_ENSG00000168385_ENST00000391971|hu_mus|FALSE|FALSE (ssRNA)
RNA: GGGAGUUCUACAGUCCGACGAUCUAAGGGCUUCAGUCCAUGUCCAAAAGGUGAAAUGAAGUAGAAGCAACAAUGUACCCUGUUAUCAAUGAUGUGACGCCUGUUCAGUCCACUCUCAUCAUGUAGGUAGCGUUCAAACUGCUCCAACAGAGGAUUGAGCAUCA
B13: chr17:45747064:45747065:+_ENSG00000108424_ENST00000290158|hu_hu|hu_hu_hu_mus_True|28_58 (ssRNA)
RNA: GGGAGUUCUACAGUCCGACGAUCGCCCACAGUCCACGCUGUUGUGUCUCGAACAACUACACUGGGGUCUUUCAUUAAUUCUAUUAGGGUGGGCAUAGCCUGUAUGACUAGUGGUUUCAGUUGAUUAGGCUCUGGUCCUUCCAACAACAGAGGAUUGAGCAUCA
B14: chr1:52246310:52246311:-_ENSMUSG00000026103_ENSMUST00000114513|mus_mus|motif|central (ssRNA)
RNA: GGGAGUUCUACAGUCCGACGAUCGCCCAUCUUGUCAAGAGGAGGAGACCAACACAUCAUGCCCAUGACGUUGGGGACAACGGAAAGAAUACCCCCAGCAACUCCAGAUUUUGCAGGAAGACCAACAUGGAACGCAAACUGCCCCAACAGAGGAUUGAGCAUCA

Positions count from the first letter of the chain named. In all, about 24,000 sequences were measured (“enrichment r”: median about 0.99, highest 2% from about 3.7 on). The full list was thinned out, with the highest values kept by preference.

In the assay the target is T1, UNK ZnF1-3. Briefly: nsRBNS (natural sequence RNA bind-n-seq); RBNS binding buffer (assumed for nsRBNS): 25 mM Tris pH 7.5, 150 mM KCl, 3 mM MgCl2, 0.01% Triton X-100, 500 ug/ml BSA, 20 U/ml SUPERase-In, 4 C; UNK is unkempt and MSI1 is Musashi-1; names of the RNAs are library labels; protein concentration not given here; high values mean tight binding.
On to B1, for which the binding signal worked out at 0.999 enrichment R.
In turn, B2 displayed a binding signal of 3.8 enrichment R.
B3 returned a binding signal of 1.26 enrichment R.
The figure for B4 is 5.06 enrichment R; for B5 it is 0.635 enrichment R.
Regarding B6, the binding signal was 0.854 enrichment R.
As to B7, the binding signal amounted to 2.02 enrichment R.
For the molecule B8, the binding signal was 4.32 enrichment R.
B9 had a binding signal of 4.97 enrichment R.
B10 gave a binding signal of 0.971 enrichment R.
The molecule B11 displayed a binding signal of 0.646 enrichment R.
With B12, the binding signal is 0.794 enrichment R.
Consider B13, for which the binding signal came to 0.639 enrichment R.
The figure for B14 is 1.07 enrichment R.
